Key:
Test in all cases: log2 ratio of Biotin-Ahx-Ub-VS probe labelling (fragment/DMSO); higher = less target engagement (more negative = stronger competition), active = hit call of the paper (q ≤ 0.05, log2 ratio ≤ -1)
Conditions in all cases: compound concentration: 200 uM; treatment time: 3 h
[1] = target: USP34 (UniProt Q70CQ2)
How it was run: (§1)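 HEK293T lysate in Tris/CHAPS/IGEPAL buffer with protease inhibitors (495 µg per sample) was given fragment at 200 µM or vehicle for 3 h, in triplicate. It then received Biotin-Ahx-Ub-VS at 0.5 µM final for 1 h. Labelled DUBs were NeutrAvidin-enriched, digested with LysC and trypsin, and run by diaPASEF LC-MS/MS. Values are average log2 fragment/vehicle ratios by unpaired t-test on global-median-normalised Spectronaut quantities of proteins with ≥2 unique peptides.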

[2] = target: T1, USP36 (UniProt Q9P275)
T1 sequence (whole entry): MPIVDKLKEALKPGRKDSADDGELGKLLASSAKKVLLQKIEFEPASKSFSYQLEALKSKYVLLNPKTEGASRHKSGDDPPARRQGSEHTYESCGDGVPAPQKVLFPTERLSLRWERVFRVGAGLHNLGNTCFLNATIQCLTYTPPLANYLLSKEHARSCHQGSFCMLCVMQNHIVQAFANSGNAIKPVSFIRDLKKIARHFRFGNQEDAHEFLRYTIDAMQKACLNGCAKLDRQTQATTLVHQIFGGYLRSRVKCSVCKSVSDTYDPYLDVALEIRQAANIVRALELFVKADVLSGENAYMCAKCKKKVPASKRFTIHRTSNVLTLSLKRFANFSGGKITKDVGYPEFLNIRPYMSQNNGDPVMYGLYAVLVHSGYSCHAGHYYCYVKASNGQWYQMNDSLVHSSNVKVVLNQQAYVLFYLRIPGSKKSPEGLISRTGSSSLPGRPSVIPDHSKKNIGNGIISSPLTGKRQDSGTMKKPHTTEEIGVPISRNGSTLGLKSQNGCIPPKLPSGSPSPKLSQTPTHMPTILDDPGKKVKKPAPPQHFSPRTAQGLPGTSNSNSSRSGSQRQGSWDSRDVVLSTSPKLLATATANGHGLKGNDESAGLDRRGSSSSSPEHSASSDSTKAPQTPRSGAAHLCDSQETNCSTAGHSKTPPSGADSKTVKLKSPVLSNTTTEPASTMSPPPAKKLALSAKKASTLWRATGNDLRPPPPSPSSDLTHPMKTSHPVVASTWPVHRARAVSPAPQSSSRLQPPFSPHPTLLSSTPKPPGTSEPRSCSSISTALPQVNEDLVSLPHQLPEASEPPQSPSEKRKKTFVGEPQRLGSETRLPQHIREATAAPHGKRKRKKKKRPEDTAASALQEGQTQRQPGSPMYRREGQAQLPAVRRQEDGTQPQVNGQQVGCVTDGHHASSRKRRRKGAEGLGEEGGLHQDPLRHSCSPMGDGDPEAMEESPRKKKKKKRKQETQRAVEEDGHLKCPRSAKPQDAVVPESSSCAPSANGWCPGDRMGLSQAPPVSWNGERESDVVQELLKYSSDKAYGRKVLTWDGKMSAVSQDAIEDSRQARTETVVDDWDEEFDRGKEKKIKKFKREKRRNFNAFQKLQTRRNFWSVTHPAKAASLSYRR
How it was run: as §1

[3] = target: T2, USP38 (UniProt Q8NB14)
T2 sequence (whole entry): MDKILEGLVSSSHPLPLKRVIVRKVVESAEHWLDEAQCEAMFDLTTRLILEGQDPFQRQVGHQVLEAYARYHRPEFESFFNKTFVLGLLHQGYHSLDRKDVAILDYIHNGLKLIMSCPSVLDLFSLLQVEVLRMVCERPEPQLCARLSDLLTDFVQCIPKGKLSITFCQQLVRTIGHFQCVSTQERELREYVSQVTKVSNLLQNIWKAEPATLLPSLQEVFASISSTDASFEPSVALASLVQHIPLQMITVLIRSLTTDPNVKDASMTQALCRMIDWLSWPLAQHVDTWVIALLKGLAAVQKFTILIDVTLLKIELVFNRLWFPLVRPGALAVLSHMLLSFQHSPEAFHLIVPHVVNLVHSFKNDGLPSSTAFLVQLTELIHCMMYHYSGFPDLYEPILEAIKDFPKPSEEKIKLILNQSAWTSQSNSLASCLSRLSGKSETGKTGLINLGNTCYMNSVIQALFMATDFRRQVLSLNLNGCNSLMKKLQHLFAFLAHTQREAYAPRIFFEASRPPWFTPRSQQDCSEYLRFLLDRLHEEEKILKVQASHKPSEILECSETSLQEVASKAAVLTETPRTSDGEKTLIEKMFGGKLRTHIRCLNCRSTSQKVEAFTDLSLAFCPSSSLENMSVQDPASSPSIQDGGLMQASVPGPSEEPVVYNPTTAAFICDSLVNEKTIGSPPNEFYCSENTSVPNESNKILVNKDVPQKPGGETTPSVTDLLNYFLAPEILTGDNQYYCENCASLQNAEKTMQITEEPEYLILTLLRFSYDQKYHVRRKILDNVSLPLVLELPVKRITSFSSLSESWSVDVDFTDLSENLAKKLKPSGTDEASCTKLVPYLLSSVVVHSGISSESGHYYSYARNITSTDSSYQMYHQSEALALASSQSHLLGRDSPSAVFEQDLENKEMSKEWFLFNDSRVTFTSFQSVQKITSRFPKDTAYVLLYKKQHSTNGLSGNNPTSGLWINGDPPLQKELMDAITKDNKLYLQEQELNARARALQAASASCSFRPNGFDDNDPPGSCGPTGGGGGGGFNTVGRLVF
How it was run: as §1

[4] = target: T3, USP39 (UniProt Q53GS9)
T3 sequence (whole entry): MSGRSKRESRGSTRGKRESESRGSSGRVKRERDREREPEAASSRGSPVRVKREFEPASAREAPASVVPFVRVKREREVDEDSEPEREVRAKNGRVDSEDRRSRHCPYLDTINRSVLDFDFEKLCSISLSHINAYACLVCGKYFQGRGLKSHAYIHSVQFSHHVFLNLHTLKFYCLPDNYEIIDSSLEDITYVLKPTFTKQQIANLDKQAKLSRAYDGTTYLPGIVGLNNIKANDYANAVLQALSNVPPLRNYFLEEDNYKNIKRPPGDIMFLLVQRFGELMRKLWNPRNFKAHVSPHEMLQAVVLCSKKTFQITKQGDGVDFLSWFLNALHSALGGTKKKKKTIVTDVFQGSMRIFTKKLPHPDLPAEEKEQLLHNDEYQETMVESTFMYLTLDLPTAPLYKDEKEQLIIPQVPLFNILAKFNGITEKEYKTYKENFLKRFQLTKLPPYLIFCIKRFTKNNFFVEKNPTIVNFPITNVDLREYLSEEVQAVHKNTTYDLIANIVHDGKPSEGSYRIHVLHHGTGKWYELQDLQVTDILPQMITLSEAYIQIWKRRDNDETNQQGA
How it was run: as §1

[5] = target: T4, USP4 (UniProt Q13107)
T4 sequence (whole entry): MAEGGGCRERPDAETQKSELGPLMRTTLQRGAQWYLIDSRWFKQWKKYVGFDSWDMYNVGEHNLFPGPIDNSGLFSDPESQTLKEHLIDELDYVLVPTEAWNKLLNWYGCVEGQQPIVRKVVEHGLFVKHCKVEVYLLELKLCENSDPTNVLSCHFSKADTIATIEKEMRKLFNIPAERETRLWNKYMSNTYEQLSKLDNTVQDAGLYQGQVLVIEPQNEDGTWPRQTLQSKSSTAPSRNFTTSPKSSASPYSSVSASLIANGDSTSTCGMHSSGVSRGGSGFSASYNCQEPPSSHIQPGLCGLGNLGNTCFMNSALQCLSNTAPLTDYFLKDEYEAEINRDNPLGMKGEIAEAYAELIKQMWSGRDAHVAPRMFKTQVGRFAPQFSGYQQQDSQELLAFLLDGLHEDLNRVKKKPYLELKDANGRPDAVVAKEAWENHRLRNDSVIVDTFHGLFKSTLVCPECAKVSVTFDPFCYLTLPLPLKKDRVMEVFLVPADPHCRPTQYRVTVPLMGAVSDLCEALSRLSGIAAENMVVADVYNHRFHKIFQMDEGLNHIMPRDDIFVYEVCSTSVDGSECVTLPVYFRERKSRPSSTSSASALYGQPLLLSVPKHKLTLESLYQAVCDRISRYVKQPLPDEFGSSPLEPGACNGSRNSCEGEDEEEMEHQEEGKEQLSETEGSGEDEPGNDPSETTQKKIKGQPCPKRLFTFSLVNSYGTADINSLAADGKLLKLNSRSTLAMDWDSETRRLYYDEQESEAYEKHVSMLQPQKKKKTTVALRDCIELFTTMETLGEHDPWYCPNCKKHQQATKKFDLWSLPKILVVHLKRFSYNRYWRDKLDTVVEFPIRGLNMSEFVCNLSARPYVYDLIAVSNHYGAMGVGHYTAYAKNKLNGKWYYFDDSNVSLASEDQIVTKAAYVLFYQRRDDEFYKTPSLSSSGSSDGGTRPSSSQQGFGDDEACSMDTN
How it was run: as §1

Measured: log2 ratio of Biotin-Ahx-Ub-VS probe labelling

Chain of USP34 (Q70CQ2 whole entry, the tested form may be a part): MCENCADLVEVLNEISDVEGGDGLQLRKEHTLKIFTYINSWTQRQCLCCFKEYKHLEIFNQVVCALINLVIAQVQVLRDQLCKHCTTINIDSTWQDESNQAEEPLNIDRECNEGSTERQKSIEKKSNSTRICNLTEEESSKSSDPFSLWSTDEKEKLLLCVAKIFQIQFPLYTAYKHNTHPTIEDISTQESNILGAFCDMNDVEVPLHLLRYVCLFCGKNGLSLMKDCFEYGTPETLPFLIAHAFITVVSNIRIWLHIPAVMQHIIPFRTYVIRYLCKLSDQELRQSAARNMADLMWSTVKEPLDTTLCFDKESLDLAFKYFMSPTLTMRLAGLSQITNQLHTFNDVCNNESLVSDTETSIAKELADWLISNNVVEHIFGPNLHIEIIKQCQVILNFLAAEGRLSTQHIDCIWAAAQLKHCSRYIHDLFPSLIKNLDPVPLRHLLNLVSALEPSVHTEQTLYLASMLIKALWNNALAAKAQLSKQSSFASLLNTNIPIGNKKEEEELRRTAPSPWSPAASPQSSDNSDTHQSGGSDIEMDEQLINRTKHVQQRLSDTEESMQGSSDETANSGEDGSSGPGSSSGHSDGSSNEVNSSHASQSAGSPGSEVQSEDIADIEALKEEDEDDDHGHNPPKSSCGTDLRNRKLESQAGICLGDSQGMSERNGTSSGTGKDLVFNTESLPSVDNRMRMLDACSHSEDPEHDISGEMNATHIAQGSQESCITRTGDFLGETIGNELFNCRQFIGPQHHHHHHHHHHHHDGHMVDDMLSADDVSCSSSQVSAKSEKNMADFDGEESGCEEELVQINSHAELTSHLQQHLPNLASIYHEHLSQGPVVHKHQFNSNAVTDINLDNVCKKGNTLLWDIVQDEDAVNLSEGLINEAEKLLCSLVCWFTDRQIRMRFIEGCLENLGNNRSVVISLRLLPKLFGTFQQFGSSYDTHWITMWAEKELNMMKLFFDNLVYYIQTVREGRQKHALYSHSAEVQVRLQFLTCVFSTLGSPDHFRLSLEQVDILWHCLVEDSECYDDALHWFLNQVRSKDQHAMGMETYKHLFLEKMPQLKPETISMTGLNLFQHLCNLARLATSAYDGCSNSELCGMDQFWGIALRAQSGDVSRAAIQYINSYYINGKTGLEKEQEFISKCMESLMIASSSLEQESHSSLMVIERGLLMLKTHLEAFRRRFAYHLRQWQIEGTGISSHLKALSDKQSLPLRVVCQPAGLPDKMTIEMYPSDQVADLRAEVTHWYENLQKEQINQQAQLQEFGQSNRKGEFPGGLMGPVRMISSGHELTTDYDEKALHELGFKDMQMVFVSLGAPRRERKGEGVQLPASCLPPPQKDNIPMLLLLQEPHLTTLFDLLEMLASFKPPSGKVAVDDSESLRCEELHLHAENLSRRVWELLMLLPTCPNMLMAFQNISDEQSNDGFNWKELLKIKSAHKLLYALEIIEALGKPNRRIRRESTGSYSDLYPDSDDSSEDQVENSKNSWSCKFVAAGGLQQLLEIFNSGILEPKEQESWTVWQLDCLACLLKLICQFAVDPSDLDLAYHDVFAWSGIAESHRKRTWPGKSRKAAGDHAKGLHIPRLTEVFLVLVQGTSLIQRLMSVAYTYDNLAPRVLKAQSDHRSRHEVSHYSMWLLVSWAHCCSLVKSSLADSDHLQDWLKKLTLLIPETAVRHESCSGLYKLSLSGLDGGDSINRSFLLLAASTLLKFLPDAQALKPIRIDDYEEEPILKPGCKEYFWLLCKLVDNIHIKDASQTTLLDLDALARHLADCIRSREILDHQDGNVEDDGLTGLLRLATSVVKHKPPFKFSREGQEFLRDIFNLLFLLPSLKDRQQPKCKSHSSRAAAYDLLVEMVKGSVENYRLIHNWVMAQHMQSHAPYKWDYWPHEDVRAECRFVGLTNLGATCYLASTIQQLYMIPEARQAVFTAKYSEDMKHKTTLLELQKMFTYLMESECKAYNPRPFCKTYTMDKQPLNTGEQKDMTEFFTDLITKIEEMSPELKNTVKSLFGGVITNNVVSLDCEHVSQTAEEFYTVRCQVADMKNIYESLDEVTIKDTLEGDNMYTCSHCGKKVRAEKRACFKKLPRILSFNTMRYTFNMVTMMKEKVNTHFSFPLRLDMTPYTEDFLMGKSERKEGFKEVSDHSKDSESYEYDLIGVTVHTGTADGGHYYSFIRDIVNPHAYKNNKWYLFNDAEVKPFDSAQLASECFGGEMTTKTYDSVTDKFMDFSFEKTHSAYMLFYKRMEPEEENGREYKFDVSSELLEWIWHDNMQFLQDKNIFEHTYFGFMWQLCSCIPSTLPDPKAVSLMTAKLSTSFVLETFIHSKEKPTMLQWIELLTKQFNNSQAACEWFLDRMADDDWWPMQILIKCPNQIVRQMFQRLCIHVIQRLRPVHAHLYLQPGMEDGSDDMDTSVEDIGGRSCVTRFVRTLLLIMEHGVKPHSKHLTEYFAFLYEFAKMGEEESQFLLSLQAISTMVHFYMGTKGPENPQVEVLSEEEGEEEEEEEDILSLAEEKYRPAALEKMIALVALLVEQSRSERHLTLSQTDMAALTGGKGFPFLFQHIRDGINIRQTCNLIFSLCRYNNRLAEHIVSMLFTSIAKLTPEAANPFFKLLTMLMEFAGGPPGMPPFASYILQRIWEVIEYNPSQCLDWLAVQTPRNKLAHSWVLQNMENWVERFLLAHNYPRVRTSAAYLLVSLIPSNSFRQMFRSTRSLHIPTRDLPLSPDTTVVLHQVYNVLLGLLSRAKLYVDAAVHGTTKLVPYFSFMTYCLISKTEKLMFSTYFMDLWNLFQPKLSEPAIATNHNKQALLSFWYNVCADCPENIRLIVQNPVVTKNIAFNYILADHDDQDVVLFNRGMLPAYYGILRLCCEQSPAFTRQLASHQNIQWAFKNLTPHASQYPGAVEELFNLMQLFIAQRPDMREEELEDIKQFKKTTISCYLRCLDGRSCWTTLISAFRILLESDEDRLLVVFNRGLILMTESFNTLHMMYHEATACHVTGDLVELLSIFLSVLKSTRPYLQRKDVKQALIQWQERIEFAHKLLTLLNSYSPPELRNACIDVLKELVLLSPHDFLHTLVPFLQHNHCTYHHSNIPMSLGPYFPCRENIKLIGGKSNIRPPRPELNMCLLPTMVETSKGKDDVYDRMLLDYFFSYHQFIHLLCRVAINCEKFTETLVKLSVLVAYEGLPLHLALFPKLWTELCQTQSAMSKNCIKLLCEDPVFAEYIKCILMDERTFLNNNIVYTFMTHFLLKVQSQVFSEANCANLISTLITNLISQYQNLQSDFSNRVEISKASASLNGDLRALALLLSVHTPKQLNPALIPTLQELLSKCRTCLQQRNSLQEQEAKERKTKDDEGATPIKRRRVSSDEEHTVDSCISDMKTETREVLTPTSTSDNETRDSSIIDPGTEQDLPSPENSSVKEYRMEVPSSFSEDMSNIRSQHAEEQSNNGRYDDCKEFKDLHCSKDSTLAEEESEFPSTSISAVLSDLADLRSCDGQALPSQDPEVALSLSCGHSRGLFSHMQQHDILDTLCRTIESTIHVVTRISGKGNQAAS

O=C(CCl)NCc1ccc(N2CCOCC2)c(F)c1
inactive: [1] -0.0627 | [2] -0.165 | [3] 0.104 | [4] 0.0411 | [5] 0.263

Reference: the supplement of paper PMC11732987, “Enantioselective OTUD7B fragment discovery through chemoproteomics screening and high-throughput optimisation” (Communications Chemistry, 2025)
